# Test results from PubChem BioAssay (Tox21).
# Results filed as inconclusive are left out. Where a call stands in place of a potency, no number is given. Unmarked numbers belong to inactive results. The source made the active and inactive calls. Calls follow the shape of the full dose curve.
# Assay: cAMP Responsive Elements (CRE) small molecule agonists, cell-based qHTS assay (AID 1963590)
# Details: CRE-bla HEK293T, beta-lactamase FRET ratio, 3 h; series mostly up to 92.4 µM; activation: at the top concentration
# From the text: U.S. Tox21 Program National Center for Advancing Translational Sciences [NCATS] Division of Preclinical Innovation [DPI] U.S. Environmental Protection Agency [EPA] National Institutes of Environmental Health Sciences [NIEHS] National Toxicology Program [NTP] U.S. Food and Drug Administration [FDA] Tox21 Assay Overview: CREB (cyclic-AMP Responsive Element Binding Protein) is a cellular transcription factor. It binds to certain DNA sequences called cAMP Responsive Elements (CRE) and regulates the transcription of the genes. […] This cell line can be used to find agonists/antagonists of the cyclic AMP signaling pathway. The activation of the report gene under culture conditions can be detected by fluorescence intensity. This cell line has been used to screen the Tox21 10K compound library to identify agonists that induce oxidative stress.
# Tox21 Assay Protocol Summary: CRE-bla Hek 293T cells were suspended in assay medium (DMEM containing 10% dialyzed FBS, 0.1 mM NEAA, 1 mM sodium pyruvate and 25 mM HEPES) and dispensed at 2,000 cells/5 uL /well into 1536-well black wall/clear bottom plates using a Multidrop Combi (ThermoFisher Scientific, Waltham, MA) dispenser. After the assay plates were incubated at 37 C/5% CO2 for 18 hrs, 23 nL of compounds dissolved in DMSO, positive controls or DMSO only was transferred to the assay plate by a pintool workstation (Kalypsys, San Diego, CA). After the plates were incubated at 37 C/5% CO2 for 3 hrs, 1 uL of LiveBLAzer B/G FRET substrate (Invitrogen, Carlsbad, CA) was added to each well using Bioraptr Flying Reagent Dispenser (FRD, Aurora Discovery, San Diego, CA). The plates were incubated at room temperature for 2 h.
SMILES,Potency,activation [%]
NC(=O)c1cnccn1,inactive,
C/C=C/c1ccc(OC)cc1,inactive,
CCCCNS(=O)(=O)c1ccccc1,inactive,
COCCCN,inactive,
CC1(C)O[C@@H]2C[C@H]3[C@@H]4CCC5=CC(=O)C=C[C@]5(C)[C@@]4(F)[C@@H](O)C[C@]3(C)[C@]2(C(=O)CO)O1,inactive,
Cc1ccc(S(=O)(=O)NC(=O)NN2CCCCCC2)cc1,inactive,
CCCCNC(N)=O,inactive,
N[C@@H](Cc1cc(I)c(Oc2cc(I)c(O)c(I)c2)c(I)c1)C(=O)O,inactive,
[O-]/[N+](=N\O)c1ccccc1,inactive,
O=C(O)c1cc(C(=O)O)cc(S(=O)(=O)O)c1,inactive,
COCC(C)N (stereo not given),inactive,
CC1(C)NC(=O)NC1=O,inactive,
Cc1ncc([N+](=O)[O-])n1CCO,inactive,
Cc1cc(=O)n(-c2ccccc2)n1C,inactive,
c1ccc2c(c1)c1cccc3ccc4cccc2c4c31,,-0.595
O=C1CCC(N2C(=O)c3ccccc3C2=O)C(=O)N1 (stereo not given),inactive,
CC(O)CC(C)(C)O (stereo not given),inactive,
O=S1(=O)CC=CC1,inactive,
CCCCCCCC(=O)OCC(COC(=O)CCCCCCC)OC(=O)CCCCCCC,inactive,
c1ccc2c(c1)ccc1ccccc12,inactive,

SMILES,Potency,activation [%]
O=C(O)CCC(=O)O,inactive,
C=CC[N+](C)(C)CC=C,inactive,
Cc1c(N(C)CS(=O)(=O)O)c(=O)n(-c2ccccc2)n1C,inactive,
CCCCCCCCC/C=C/CC1CC(=O)OC1=O (stereo not given),inactive,
C[Si](C)(C)N[Si](C)(C)C,inactive,
O=S1(=O)CCCO1,inactive,
CC(=O)Nc1c(I)c(NC(C)=O)c(I)c(C(=O)O)c1I,inactive,
O=C=NCCCCCCN=C=O,inactive,
OC1C(O)C(O)C(O)C(O)C1O (stereo not given),inactive,
C=C(C)C(=O)O[C@H]1C[C@@H]2CC[C@@]1(C)C2(C)C,,-0.0138
CCCCC(CC)CO (stereo not given),inactive,
C=C(C)CNCC,inactive,
C#C[C@]1(O)CC[C@H]2[C@@H]3CCc4cc(OC)ccc4[C@H]3CC[C@@]21C,inactive,
O=C(O)c1ccccc1C(=O)O,inactive,
CCOCCO,inactive,
CC(O)CN(CCN(CC(C)O)CC(C)O)CC(C)O (stereo not given),inactive,
CCC1(c2ccccc2)C(=O)NCNC1=O,inactive,
CCCCCCCCCCCCCCCC(=O)O,inactive,
c1cnc2c(c1)ccc1cccnc12,inactive,
CC[Si](OC(C)=O)(OC(C)=O)OC(C)=O,inactive,
